In PubChem BioAssay AID624483 (NMMLSC, 2012) one finds fluorescence intensity data, which are given here for 93 molecules.

SMILES strings stand for the structures. Hit rate of the full screen: of about 360,000 compounds, about 11,000 (3.1%) were called active. Roughly 2% stayed inconclusive and do not appear here. The sample holds actives, similar compounds and a random draw of the others, so the mix is not that of the screen. No stated cut-off is given here; in the data, active means fluorescence intensity above about 16000; inconclusive means no clear call, values can overlap the other calls; inactive means below that.

This assay can be described thus: compound fluorescence in toxin protease inhibitor counterscreen, primary screen, artefact control for toxin protease inhibitor project, biochemical, multiplex microsphere, HTS (AID 624483). As to conditions: compound autofluorescence counterscreen, microsphere flow cytometry; hits give high values. In general terms: Counterscreens check selectivity or assay interference.
With `CCOC(=O)Cc1csc(SCC(=O)NC(C)C23CC4CC(CC(C4)C2)C3)n1` (stereo not drawn), the fluorescence intensity is 9570 (inactive).

Turning to `CCOc1ccc(C(C)=O)cc1COC(=O)CNC(=O)c1cccs1`, the fluorescence intensity was 6570 (inactive). Turning to `CCOc1ccc(-c2nnn(CC(=O)N3CCN(c4ccc(OC)cc4)CC3)n2)cc1OCC`, the fluorescence intensity is 4250 (inactive). On to `Cn1c(=O)c(=O)n(C)c2cc(S(=O)(=O)NCCN3CCN(c4ccccc4F)CC3)ccc21`, for which the fluorescence intensity is 5840 (inactive). For `O=C(OC1CC2CC1[C@H]1CCCCN1C2=O)N1CCOCC1` (stereo partly drawn), the fluorescence intensity is 5270 (inactive). As to `C=CCN1C2CCCC1CC(NC(=S)Nc1cccc(OC)c1)C2` (stereo not drawn), the fluorescence intensity is 4340 (inactive). In the case of `CCOC(=O)C1C(=O)NC(N2CCN(c3ccccc3)CC2)=NC1c1ccco1` (stereo not drawn) it was 23400 (active). For `COc1ccc(CCNC2=CC(=O)CC(C)(C)C2)cc1`, the fluorescence intensity is 3550 (inactive). In the case of `O=C(CSc1nnc(-c2ccncc2)n1C1CCCCC1)Nc1ccccc1` it was 20700 (active). Consider `CCCNC(=O)c1cc(C2CCCN(C(=O)c3ccc4c(c3)CCO4)C2)on1` (stereo not drawn), for which the fluorescence intensity was 3960 (inactive). Then `COc1ccc(CN2CCC(C)(Oc3cccc(F)c3)C2)c2ccccc12` (stereo not drawn), with 3240 (inactive); and `Cc1ccc(OCCCC(=O)Nc2ccc(N3CCOCC3)cc2)cc1`, with 2550 (inactive); and `O=S(=O)(NCc1ccccc1)c1ccc(S(=O)(=O)N2CCCC2)cc1`, with 4970 (inactive). On to `O=C(NCc1nnnn1-c1ccc(Cl)cc1)c1ccc([N+](=O)[O-])o1`, for which the fluorescence intensity was 3830 (inactive). As to `CCCOc1ccc(F)cc1-c1cc(C(=O)Nc2ccc(F)c(Cl)c2)[nH]n1`, the fluorescence intensity was 3800 (inactive). Then `COc1ccc(CCNC(=O)CN2C(=O)CCSc3ccccc32)c(OC)c1`, with 4070 (inactive). In the case of `Cc1cccc2sc(N(CCCN(C)C)C(=O)CCS(=O)(=O)c3ccccc3)nc12` it was 32000 (active); in that of `COc1ccc(C(C)C)cc1-c1ccc2nncn2c1`, 3610 (inactive); in that of `CCS(=O)(=O)C1=NSC2=NC(=O)/C(=C\c3ccc(OS(=O)(=O)c4ccccc4)cc3)C(=N)N21`, 4230 (inactive).

Take `COc1cc(OC)cc(C2=Cc3ccccc3C(CC(=O)c3ccco3)N2c2ccc(-c3cnc(OC)nc3)cc2)c1` (stereo not drawn): the fluorescence intensity is 5230 (inactive).

Regarding `CCn1c(=O)cc(SCC(=O)NCc2ccc3c(c2)OCO3)c2ccccc21`, the fluorescence intensity was 23400 (active). Take `CCOc1ccc(CN(Cc2ccco2)S(=O)(=O)c2ccc(-n3cnnn3)c(OC)c2)cc1`: the fluorescence intensity was 11600 (inactive). Then `OC[C@@H]1CN(Cc2ccc3c(c2)OCO3)C[C@H](n2cnc3c(NCc4ccco4)ncnc32)O1`, with 3680 (inactive); and `CCCCOc1ccc(NC(=O)CSCC(=O)OCC)cc1`, with 21000 (active). Then `O=C(NCc1cccnc1)c1ccc2nc([C@@H]3O[C@H](CO)[C@H](O)[C@H](O)[C@H]3O)[nH]c2c1`, with 3590 (inactive).

`Cn1c(SCC(=O)Nc2nccs2)nnc1-c1cccnc1`: the fluorescence intensity was 4450 (inactive).

For `CCOC(=O)c1cnc(COc2ccccc2Cl)[nH]c1=O`, the fluorescence intensity was 5960 (inactive). Then `COc1ccc(S(=O)(=O)N2CCC(C(=O)NCc3ccco3)CC2)cc1C`, with 3590 (inactive). As to `COc1ccc(OCCNS(=O)(=O)Cc2ccccc2)cc1`, the fluorescence intensity was 2820 (inactive). Then `COCCN1C(=O)N(c2ccc(Cl)cc2)C(=O)C1CC(=O)Nc1cc(OC)cc(OC)c1` (stereo not drawn), with 3750 (inactive); and `Cc1ccc(NC(=O)NC(=O)c2ccccc2)cc1F`, with 4110 (inactive). With `CCOC(=O)N1CCC(NC(=O)CCc2cn(C)c3ccccc23)CC1`, the fluorescence intensity is 22900 (active). For `COc1ccc(C(=O)Nc2cc(S(=O)(=O)N3CCCC3)ccc2Cl)cc1`, the fluorescence intensity is 3660 (inactive). Take `CNc1cc(-c2c(OC)cccc2OC)ncn1`: the fluorescence intensity is 3890 (inactive). `COc1ccc(C(=O)Nc2nc(-c3ccc(S(=O)(=O)N4CCOCC4)cc3)cs2)cc1`: the fluorescence intensity was 20400 (active). With `Cc1ccc([C@H]2N[C@]3(CCCN(CC4CCCCC4)C3=O)[C@H]3C(=O)N(Cc4ccccc4)C(=O)[C@@H]23)cc1`, the fluorescence intensity was 3930 (inactive). As to `COc1ccc(-c2csc(N3CCN(Cc4ccc5c(c4)OCO5)CC3)n2)cc1`, the fluorescence intensity was 23000 (active). As for `O=C(NCc1cccnc1)C12CC3CC(CC(C3)C1)C2`, the fluorescence intensity was 3100 (inactive). Then `CCn1c(CNC(=O)c2ccc(OC)c(OC)c2)nnc1SCC(=O)Nc1ccccc1`, with 11100 (inactive); and `CS(=O)(=O)N(CC(=O)Nc1ccc(F)cc1)C1CCCCC1`, with 3860 (inactive). Then `CC1(C(=O)Nc2ccccc2Br)CCN1C(=O)CC1CC1` (stereo not drawn), with 4640 (inactive); and `O=C(/C=C/c1ccc(Cl)cc1)N1CCN(c2ccccc2[N+](=O)[O-])CC1`, with 2480 (inactive); and `Cc1ccc(S(=O)(=O)N2CCN(C)CC2)cc1C(=O)NC1CCCCC1`, with 4410 (inactive).

On to `Cc1ccc(S(=O)(=O)NCC(C)NS(C)(=O)=O)cc1` (stereo not drawn), for which the fluorescence intensity was 17300 (active). Regarding `CSc1ccc(/C=N\NC(=O)COc2ccc(Cl)cc2Br)cc1`, the fluorescence intensity was 17700 (active).

As for `Cc1noc(C)c1C(=O)Nc1ccccn1`, the fluorescence intensity is 22800 (active).

For the molecule `COc1ccc(S(=O)(=O)N2CCC(C(=O)N3CCCC3)CC2)cc1C`, the fluorescence intensity was 2980 (inactive). With `CCCCCCNC(=O)CSc1nccn1Cc1ccccc1`, the fluorescence intensity is 9260 (inactive).

Take `O=C(O)CCn1c(Cc2ccccc2)nc2ccccc21`: the fluorescence intensity is 4070 (inactive). Consider `CC(C)NC(=O)NNc1c(Cl)cncc1Cl`, for which the fluorescence intensity was 3840 (inactive).

Regarding `Cc1ccc2nc(-c3ccco3)c(Cc3cccc(Cl)c3)n2c1`, the fluorescence intensity is 4970 (inactive). Take `Fc1ccc(-n2c(Cc3ccccc3)nnc2SCc2nc(-c3ccc(Cl)cc3)no2)cc1`: the fluorescence intensity is 25000 (active). Then `O=C1NC(c2ccccc2)Oc2ccccc21` (stereo not drawn), with 3320 (inactive); and `NC(c1csc(NC(=O)Nc2cccc(C(F)(F)F)c2)n1)C1CCCCC1` (stereo not drawn), with 2870 (inactive). Then `Cc1ccc(S(=O)(=O)N2CC[C@H]3[C@@H](C2)C(=O)C[C@@H](c2ccccc2)N3S(=O)(=O)c2ccc(C)cc2)cc1`, with 6280 (inactive); and `CCOC(=O)CNC(=O)CN1C(=O)CCSc2ccccc21`, with 20800 (active).

Turning to `Cc1ccc(N(Cc2ccc(C(=O)Nc3ccccc3C(=O)NCc3ccco3)cc2)S(C)(=O)=O)cc1C`, the fluorescence intensity was 25100 (active). In the case of `Cc1nn(-c2ncc(C(F)(F)F)cc2Cl)c(=O)n1-c1ccccc1` it was 2340 (inactive); in that of `CC1(C(=O)NCc2cccc3ccccc23)CCN1Cc1ccc(-c2ccccc2)o1` (stereo not drawn), 3560 (inactive); in that of `O=C(CCc1ccc(S(=O)(=O)N2CCOCC2)cc1)Nc1ccc2ccccc2c1`, 21400 (active). As to `Cc1ccc(S(=O)(=O)N2CCN(C(=O)CN3C(=O)NC(C)(c4ccc(Cl)cc4)C3=O)CC2)c(C)c1` (stereo not drawn), the fluorescence intensity is 3900 (inactive).

In the case of `Cc1ccc2nc(-c3ccc(NC(=O)c4cccnc4)cc3)oc2c1`, the fluorescence intensity was 4480 (inactive). Then `Cc1ccccc1C1=NC(C(F)(F)F)(C(F)(F)F)c2c(n(-c3ccc(F)cc3)c(=O)[nH]c2=O)N1`, with 10500 (inactive); and `Cc1cc2nc(-c3ccc(F)cc3)c(Cc3ccsc3)n2c(C)c1Br`, with 4760 (inactive). Consider `COC(=O)c1sccc1NC(=O)c1ccc(Cl)cc1`, for which the fluorescence intensity is 2980 (inactive). Regarding `Cc1ccc(S(=O)(=O)N2CCC(=O)N([C@H](COCc3ccccc3)Cc3ccccc3)CC2)cc1`, the fluorescence intensity is 4440 (inactive).

As to `Cc1ccc(Cc2c(-c3ccc(Cl)cc3)nc3c4ccccc4ccn23)cc1`, the fluorescence intensity was 4990 (inactive). Turning to `CCOC(=O)C1=CN(Cc2ccc(Br)cc2)S(=O)(=O)N(C)C1C` (stereo not drawn), the fluorescence intensity was 2790 (inactive). Then `COc1ccc(-c2csc(C(O)c3cccc(Cl)c3)n2)cn1` (stereo not drawn), with 3880 (inactive); and `COc1ccc(-n2c(SCC(=O)Nc3ccc4c(c3)OCO4)nnc2C(C)N2CCCCC2)cc1` (stereo not drawn), with 6740 (inactive). Take `Cc1ccc2c(c1)N(CC(=O)NCCc1ccc(Cl)cc1)C(=O)c1cccnc1O2`: the fluorescence intensity is 5070 (inactive). `CC(O)C(NS(=O)(=O)c1ccc(Cl)cc1)C(=O)OCc1cc([N+](=O)[O-])cc2c1OCOC2` (stereo not drawn): the fluorescence intensity is 3270 (inactive). Then `CCN(CC)Cc1c(C(=O)OC)nnn1-c1nonc1N`, with 2240 (inactive); and `O=C(CSCc1ccccc1Cl)NNC(=O)c1ccccc1`, with 18500 (active).

Consider `COc1cc(CCN=Cc2ccccc2O)c([N+](=O)[O-])cc1OC`, for which the fluorescence intensity was 6170 (inactive).

Turning to `C=C1C(=O)OC2C1CCC(C)=CCCC1(C)OC21` (stereo not drawn), the fluorescence intensity was 6040 (inactive).

As for `COC(=O)[C@]12CCCCC=C1N(CCC1=CCCCC1)C(=O)[C@H](CC(=O)N1CCSCC1)C2`, the fluorescence intensity was 5780 (inactive). In the case of `Cc1c(C#N)c2ncn(CC#N)c(=O)c2n1-c1ccccc1` it was 2670 (inactive). On to `CC(=O)Nc1ccccc1C(=O)C(=O)Nc1ccc(F)cc1`, for which the fluorescence intensity is 19600 (active). Then `CCOc1ccc(S(=O)(=O)n2ccnc2)c2ccccc12`, with 5760 (inactive); and `CCOC(=O)C1C(=O)NCC1c1ccccc1` (stereo not drawn), with 9370 (inactive); and `Cc1occc1C(=O)N/N=C/c1ccc(-c2cccc([N+](=O)[O-])c2)o1`, with 6020 (inactive). In the case of `Cn1cc(CCC(=O)NC2CC2)c2ccccc21` it was 3960 (inactive); in that of `O=C(CSc1nnc(-c2cccnc2)n1CCc1ccccc1)NCc1ccccc1`, 2870 (inactive); in that of `CC(C)NS(=O)(=O)c1ccc(OCC(=O)Nc2ccc3c(c2)OCCO3)cc1`, 4280 (inactive). With `CN1CCN(S(=O)(=O)c2ccc3[nH]cc(C(=O)O)c(=O)c3c2)CC1`, the fluorescence intensity is 21500 (active). Then `O=C(NCCO)C(=O)NCC(c1ccc2c(c1)OCO2)N1CCN(c2ccc(F)cc2)CC1` (stereo not drawn), with 5880 (inactive); and `Cc1ccc(C(C)NC(=O)Cn2nc(C)c([N+](=O)[O-])c2C)cc1` (stereo not drawn), with 8570 (inactive).

Consider `CCc1nc2c(OCCOc3ccc(F)cc3)cccn2c1N(C)C(=O)c1ccccc1F`, for which the fluorescence intensity is 3010 (inactive). In the case of `N/C(=N\OC(=O)CC1CCCCC1)c1ccccc1` it was 2550 (inactive). In the case of `COc1ccc(NC(=O)CSc2nnc(-c3cccs3)n2Cc2ccco2)cc1OC` it was 10300 (inactive); in that of `NC(=O)CSc1c[nH]c2ccccc12`, 20300 (active); in that of `C=C(C)CNC(=S)/N=c1\scc(C)n1CC`, 8000 (inactive).
